# From PubChem BioAssay (Tox21)
# “And” between values parts separate entries of the source, which are not always exact repeats. Equal entries are not always repeated. Records with an inconclusive call do not appear. Where a call stands in place of a potency, no number is given. Where a structure was tested more than once in an assay, its records may differ in their call. The source made the active and inactive calls. Unless noted, calls come from the whole dose curve; as a rule, active = well fitted curve in the direction sought with a large enough effect in the repeat runs; inconclusive = weak or mixed curves; inactive = no such curve, though single readings can be large; an effect the other way counts as inactive or inconclusive.
# Assays:
# [1] = qHTS assay to identify small molecule antagonists of the estrogen related receptor (ERR) signaling pathway from Tox21 library - cell viability counter screen (AID 1224834); note: nearly all actives have a fitted effect of over 30% in size; note: potency is the fitted concentration of half-maximal effect
# Procedure, shortened: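 Fluorescence from CellTiter-Fluor gives the viability read-out, taken 30 min after reagent addition. Before that, ERR cells seeded 6 h earlier were incubated with compounds for 17.5 h at 37 C.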
# [2] = biological target: Luciferin 4-monooxygenase (Photinus pyralis) (UniProt P08659); experiment: qHTS assay to identify small molecule inhibitors of firefly luciferase (AID 1224835); note: nearly all actives have a fitted effect of over 25% in size
# Procedure, shortened: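 Biochemical qHTS: compounds run as interplate titrations against purified firefly enzyme, with D-luciferin and ATP each at its KM concentration. Light output recorded by CCD imaging.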
# [3] = biological target: Nuclear receptor subfamily 1 group I member 3 (Homo sapiens) (UniProt Q14994); experiment: qHTS assay to identify small molecule antagonists of the constitutive androstane receptor (CAR) signaling pathway (AID 1224838);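 note: HepG2 cells stably expressing hCAR with CYP2B6 luciferase reporter stimulated by CITCO; nearly all actives have a fitted effect of over 40% in size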; note: potency is the fitted concentration of half-maximal effect
# Procedure, shortened: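 HepG2-CYP2B6-hCAR cells; 4 h pre-incubation; cpd (15 conc) + CITCO 50 nM final; 24 h, 37 C/5% CO2; ONE-Glo, luminescence.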
# [4] = biological target: Nuclear receptor subfamily 1 group I member 3 (Homo sapiens) (UniProt Q14994); experiment: qHTS assay to identify small molecule agonists of the constitutive androstane receptor (CAR) signaling pathway (AID 1224839);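 note: HepG2 cells stably carrying human CAR and a CYP2B6 luciferase reporter; nearly all actives have a fitted effect of over 15% in size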
# Procedure, shortened: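 Stable hCAR/CYP2B6-2.2kb HepG2 line in DMEM with 10% FBS; compounds (15 concentrations) and 0.75 uM PK11195 final, 24 h at 37 C/5% CO2, then ONE-Glo luminescence after 30 min.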
# [5] = qHTS assay to identify small molecule antagonists of the estrogen related receptor signaling pathway with the pleiotropic PPARgamma coactivator (PGC) from Tox21 10K library - cell viability counter screen (AID 1224840; active = well fitted cell-killing curve with a large enough effect in the repeat runs, not every such curve was filed as active; note: nearly all actives have a fitted effect of over 40% in size; note: potency is the fitted concentration of half-maximal effect)
# Procedure, shortened: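 PGC/ERR cells, 2,000/well; 6 h pre-incubation 37 C/5% CO2; cpd in DMSO via pin tool; 17.5 h 37 C; CellTiter-Fluor, 30 min; fluorescence.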
# [6] = biological target: Thyrotropin receptor (Homo sapiens) (UniProt P16473); experiment: qHTS assay to identify small molecule agonists of the thyroid stimulating hormone receptor (TSHR) signaling pathway (AID 1224843; calls by dose curve; note: nearly all actives have a fitted effect of over 45% in size; note: potency is the fitted concentration of half-maximal effect)
# Procedure, shortened: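 TSHR-HEK293 cells in agonist mode, 30 min room-temperature step, then cAMP measured by competitive HTRF (cAMP-d2 with anti-cAMP cryptate) after 1 h at room temperature. Tested at 15 concentrations in triplicate.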
# [7] = qHTS assay to identify small molecule agonists of the hypoxia (HIF-1) signaling pathway - cell viability counter screen (AID 1224844; calls by dose curve; note: nearly all actives have a fitted effect of over 50% in size; note: potency is the fitted concentration of half-maximal effect)
# Procedure, shortened: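 ME-180 HRE-bla cells, 2,000/well, 0.5% dialyzed FBS; 5 hr settle, 17 hr compound at 37C/5% CO2; CCF4-AM reporter read first, then CellTiter-Glo luminescence after 30 min RT.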
# [8] = qHTS assay to identify small molecule agonists of H2AX (AID 1224845; active = well fitted activation curve with a large enough effect in the signal ratio in the repeat runs, not every such curve was filed as active; the % refers to the signal ratio)
# Procedure, shortened: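 Wild-type CHO-K1 cells, plated overnight, exposed 3hr at 37C to 15 concentrations (0.76% DMSO final). Lysed, then HTRF anti-pH2AX (S139) cryptate and anti-H2AX-d2 antibodies, 24 hr room temperature; 665/620 nm emission read.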
# [9] = qHTS assay to identify small molecule agonists of the hypoxia (HIF-1) signaling pathway (AID 1224846; active = well fitted activation curve with a large enough effect in the signal ratio in the repeat runs, not every such curve was filed as active; the % refers to the signal ratio)
# Procedure, shortened: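 Cell line: CellSensor HRE-bla ME-180; 2,000 cells/well; 0.5% dialyzed FBS; 5 h preincubation; DMSO compound pin transfer; 17 h, 37C, 5% CO2; CCF4-AM added; bla FRET signal scored for activation.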
# [10] = qHTS assay to identify small molecule agonists of H2AX - cell viability counter screen (AID 1224847; calls by dose curve; note: top concentration of the series differs between compounds; nearly all actives have a fitted effect of over 30% in size)
# Procedure, shortened: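 Viability of CHO-K1 (wild type) cells after 3 hr compound exposure was measured by CellTiter-Glo luminescence.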
# [11] = qHTS RealTime-Glo MT Cell Viability Assay in HepG2 cells - 24 hour (AID 1224867); note: nearly all actives have a fitted effect of over 50% in size
# Procedure, shortened: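 Viability was tracked continuously by NanoLuc luminescence from prosubstrate reduced by living HepG2 cells, at successive time points over 40 h of compound exposure. Cells with reagent were preincubated 5 h at 37 °C before compound addition.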
# [12] = qHTS RealTime-Glo MT Cell Viability Assay in HEK293 cells - 32 hour (AID 1224868); note: nearly all actives have a fitted effect of over 50% in size; note: potency is the fitted concentration of half-maximal effect
# Procedure, shortened: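 Viability tracked continuously by luminescence as live cells reduce a prosubstrate for NanoLuc; HEK293 cells preincubated 5 h, compound-treated at 37 C, and read at 0, 8, 16, 24, 32 and 40 h.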
# [13] = A CellTox Green Cytotoxicity Assay to monitor cytotoxicity in HEK293 cells - 0 hour (AID 1224869); note: nearly all actives have a fitted effect of over 50% in size
# Procedure, shortened: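 Nonlytic real-time cytotoxicity: HEK293 + CellTox Green reagent plated, 5 h preincubation, pintool compound addition (23 nL in DMSO), 37 C for 40 h, fluorescence measured at successive time points.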
# [14] = qHTS RealTime-Glo MT Cell Viability Assay in HepG2 cells - 40 hour (AID 1224870); note: nearly all actives have a fitted effect of over 50% in size
# Procedure, shortened: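 HepG2 cells (600/well) mixed with RealTime-Glo MT reagent, settled 5 h at 37 C/5% CO2 before compound addition. Nonlytic NanoLuc luminescence from viable-cell prosubstrate reduction read repeatedly during 40 h treatment at 37 C.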
# [15] = qHTS assay to identify small molecule antagonists of the estrogen related receptor signaling pathway with the pleiotropic PPARgamma coactivator (PGC) from Tox21 10K library (AID 1224841; call rule not given here; note: potency is the fitted concentration of half-maximal effect)
# Procedure, shortened: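 PGC/ERR cell line, 2,000 cells/well; 6 h pre-incubation 37 C/5% CO2; compounds (DMSO) pinned in; 18 h, 37 C; One-Glo, 30 min RT; luminescence.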
# [16] = qHTS assay to identify small molecule agonists of the estrogen related receptor signaling pathway with the pleiotropic PPARgamma coactivator (PGC) from Tox21 10K library (AID 1224842); note: nearly all actives have a fitted effect of over 15% in size
# Procedure, shortened: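 PGC/ERR reporter cell line, 2,000 cells per well, incubated 6 h at 37 C before 23 nL compound in DMSO was added. After 18 h at 37 C, One-Glo luminescence read following 30 min at room temperature.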
# [17] = qHTS assay to identify small molecule antagonists of the estrogen related receptor (ERR) signaling pathway from Tox21 library (AID 1224848); note: nearly all actives have a fitted effect of over 50% in size; note: potency is the fitted concentration of half-maximal effect
# Procedure, shortened: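 ERR reporter cell line (from NTP) seeded 2,000 cells/well, rested 6 h at 37 C/5% CO2, then pin-dosed with compounds in DMSO. After 18 h at 37 C, ONE-Glo added; luminescence read after 30 min at room temperature.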
# [18] = qHTS assay to identify small molecule agonists of the estrogen related receptor (ERR) signaling pathway from Tox21 library (AID 1224849; calls by dose curve; note: nearly all actives have a fitted effect of over 15% in size); conditions: ERR reporter cell line, ONE-Glo luciferase, 18 h
# Procedure, shortened: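 ERR cells, 6 h pre-incubation 37 C/5% CO2; cpd in DMSO pinned; 18 h 37 C; ONE-Glo added, 30 min RT; luminescence read. Agonist mode, qHTS.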
# [19] = qHTS assay to identify small molecule antagonists of the constitutive androstane receptor (CAR) signaling pathway - cell viability counter screen (AID 1224837); note: nearly all actives have a fitted effect of over 45% in size
# Procedure, shortened: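 HepG2-CYP2B6-hCAR cells, 2500/well, 4 hr pre-incubation; compound titration, 15 conc.; CITCO 50 nM final; 23 hr, 37 C/5% CO2; CellTiter-Fluor, fluorescence intensity.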
# [20] = qHTS assay to identify small molecule agonists of the constitutive androstane receptor (CAR) signaling pathway - cell viability counter screen (AID 1224836); note: nearly all actives have a fitted effect of over 45% in size
# Procedure, shortened: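 Fluorescence from CellTiter-Fluor indicates live cells after 23 h exposure. The human hepatoma line expresses hCAR and a CYP2B6-2.2kb reporter. Incubation medium contains 0.75 uM PK11195 (final).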
# Chain of Luciferin 4-monooxygenase (Photinus pyralis) (P08659 whole entry, looked up): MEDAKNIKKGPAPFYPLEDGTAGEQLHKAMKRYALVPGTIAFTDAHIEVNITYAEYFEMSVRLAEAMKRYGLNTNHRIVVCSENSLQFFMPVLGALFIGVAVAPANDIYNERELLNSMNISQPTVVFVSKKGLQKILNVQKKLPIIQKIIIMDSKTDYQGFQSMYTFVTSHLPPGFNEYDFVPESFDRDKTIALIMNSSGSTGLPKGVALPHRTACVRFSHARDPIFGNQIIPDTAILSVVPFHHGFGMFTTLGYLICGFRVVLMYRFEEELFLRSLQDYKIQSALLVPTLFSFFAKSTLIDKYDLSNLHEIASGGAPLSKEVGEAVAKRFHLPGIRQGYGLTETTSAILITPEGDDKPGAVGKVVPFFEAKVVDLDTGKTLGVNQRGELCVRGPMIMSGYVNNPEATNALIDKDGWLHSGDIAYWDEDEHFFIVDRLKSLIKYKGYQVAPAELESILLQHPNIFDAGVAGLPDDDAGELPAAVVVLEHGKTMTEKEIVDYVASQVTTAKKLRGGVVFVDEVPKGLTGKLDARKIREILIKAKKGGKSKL
# Chain of Thyrotropin receptor (Homo sapiens) (P16473 whole entry, looked up): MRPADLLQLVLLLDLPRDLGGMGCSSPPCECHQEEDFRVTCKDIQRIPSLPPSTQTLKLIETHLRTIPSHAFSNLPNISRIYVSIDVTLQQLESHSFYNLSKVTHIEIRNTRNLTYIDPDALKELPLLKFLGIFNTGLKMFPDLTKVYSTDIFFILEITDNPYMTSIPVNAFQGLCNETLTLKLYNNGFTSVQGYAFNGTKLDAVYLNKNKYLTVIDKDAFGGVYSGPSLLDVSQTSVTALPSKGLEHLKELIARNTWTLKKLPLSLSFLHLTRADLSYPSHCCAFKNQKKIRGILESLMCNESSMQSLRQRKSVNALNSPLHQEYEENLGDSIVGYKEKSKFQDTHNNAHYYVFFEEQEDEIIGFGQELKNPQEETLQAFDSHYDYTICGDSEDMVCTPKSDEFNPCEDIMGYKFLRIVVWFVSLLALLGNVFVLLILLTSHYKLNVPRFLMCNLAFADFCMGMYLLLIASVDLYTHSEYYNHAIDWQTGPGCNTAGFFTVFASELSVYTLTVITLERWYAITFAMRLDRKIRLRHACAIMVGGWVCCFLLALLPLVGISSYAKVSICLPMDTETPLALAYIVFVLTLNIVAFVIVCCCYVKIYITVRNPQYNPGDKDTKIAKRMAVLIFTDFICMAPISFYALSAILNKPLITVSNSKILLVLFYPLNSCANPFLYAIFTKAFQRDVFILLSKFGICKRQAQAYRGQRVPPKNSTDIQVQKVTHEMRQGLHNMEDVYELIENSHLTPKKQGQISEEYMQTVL
# Chain of Nuclear receptor subfamily 1 group I member 3 (Homo sapiens) (Q14994 whole entry, looked up): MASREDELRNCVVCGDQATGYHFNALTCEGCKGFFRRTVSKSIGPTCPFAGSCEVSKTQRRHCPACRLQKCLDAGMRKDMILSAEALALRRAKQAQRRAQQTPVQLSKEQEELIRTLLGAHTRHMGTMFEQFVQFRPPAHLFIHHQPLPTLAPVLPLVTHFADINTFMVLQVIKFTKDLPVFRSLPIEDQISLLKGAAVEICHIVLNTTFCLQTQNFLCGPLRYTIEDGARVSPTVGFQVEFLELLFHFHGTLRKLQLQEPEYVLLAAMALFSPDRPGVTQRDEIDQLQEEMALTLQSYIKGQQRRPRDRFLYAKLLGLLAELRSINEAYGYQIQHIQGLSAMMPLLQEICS
smiles,measurement,setting,value
CCCCCCCCCCCCCCCCCC(=O)OCC(O)CO (stereo not given),Potency,[1],inactive
same,Potency,[2],inactive
same,Potency,[3],inactive
same,Potency,[4],inactive
same,Potency,[5],inactive
same,Potency,[6],inactive
same,Potency,[7],inactive
same,Potency,[8],inactive
same,outcome,[9],inactive
same,Potency,[10],inactive
same,outcome,[11],inactive
same,Potency,[12],inactive
same,Potency,[13],inactive
same,outcome,[14],inactive
O=[N+]([O-])c1ccc(O)cc1,Potency,[1],50.4 µM (active) and 30.6 µM (active) and 54.5 µM (active)
same,Potency,[2],inactive
same,Potency,[3],inactive
same,Potency,[4],inactive
same,Potency,[5],30.6 µM (active)
same,Potency,[6],inactive
same,Potency,[7],inactive
same,Potency,[8],inactive
same,outcome,[9],inactive
same,Potency,[10],inactive
same,outcome,[11],inactive
same,Potency,[12],inactive
same,outcome,[14],inactive
CN(C)C=O,Potency,[1],inactive
same,Potency,[2],inactive
same,Potency,[3],inactive
same,Potency,[4],inactive
same,Potency,[5],inactive
same,Potency,[15],inactive
same,Potency,[16],inactive
same,Potency,[6],inactive
same,Potency,[7],inactive
same,Potency,[8],inactive
same,outcome,[9],inactive
same,Potency,[10],inactive
same,Potency,[17],inactive
same,"activity change, positive = activation",[18]; at 92.4 µM (top of the series),7.34% (inactive) and 6.88% (inactive)
same,outcome,[11],inactive
same,Potency,[12],inactive
same,Potency,[13],inactive
same,outcome,[14],inactive
Cc1c(N(C)CS(=O)(=O)O)c(=O)n(-c2ccccc2)n1C,Potency,[1],inactive
same,Potency,[2],inactive
same,Potency,[3],inactive
same,Potency,[4],inactive
same,Potency,[5],inactive
same,Potency,[6],inactive
same,Potency,[7],inactive
same,Potency,[8],inactive
same,outcome,[9],inactive
same,Potency,[10],inactive
same,outcome,[11],inactive
same,Potency,[12],inactive
same,outcome,[14],inactive
C[C@]12CC[C@@H]3c4ccc(O)cc4C[C@@H](CCCCCCCCCS(=O)CCCC(F)(F)C(F)(F)F)[C@H]3[C@@H]1CC[C@@H]2O (stereo not given in full),Potency,[2],inactive
same,Potency,[19],inactive
same,Potency,[3],inactive
same,Potency,[4],inactive
same,Potency,[5],inactive
same,Potency,[15],19.3 µM (active) and 6.39 µM (active)
same,Potency,[16],inactive
same,Potency,[6],inactive
same,Potency,[7],inactive
same,Potency,[8],inactive
same,outcome,[9],inactive
same,Potency,[10],inactive
same,Potency,[17],6.85 µM (active) and 5.7 µM (active) and 5.96 µM (active)
same,outcome,[11],inactive
same,Potency,[12],43.6 µM (active)
same,Potency,[13],inactive
same,outcome,[14],inactive
NC(=O)N1c2ccccc2C=Cc2ccccc21,Potency,[1],inactive
same,Potency,[2],inactive
same,Potency,[3],inactive
same,Potency,[4],inactive
same,Potency,[5],inactive
same,Potency,[7],inactive
same,Potency,[8],inactive
same,outcome,[9],inactive
same,Potency,[10],inactive
same,outcome,[11],inactive
same,Potency,[12],inactive
same,outcome,[14],inactive
O=C1CCCCCN1,Potency,[1],inactive
same,Potency,[2],inactive
same,Potency,[3],inactive
same,Potency,[4],inactive
same,Potency,[5],inactive
same,Potency,[15],inactive
same,Potency,[16],inactive
same,Potency,[6],inactive
same,Potency,[7],inactive
same,Potency,[8],inactive
same,outcome,[9],inactive
same,Potency,[10],inactive
same,Potency,[17],inactive
same,outcome,[11],inactive
same,Potency,[12],inactive
same,outcome,[14],inactive
CN/C(=C\[N+](=O)[O-])NCCSCc1ccc(CN(C)C)o1,Potency,[1],inactive
same,Potency,[2],inactive
same,Potency,[3],inactive
same,Potency,[4],inactive
same,Potency,[5],inactive
same,Potency,[6],inactive
same,Potency,[7],inactive
same,Potency,[8],inactive
same,Potency,[10],inactive
same,outcome,[11],inactive
same,Potency,[12],inactive
same,Potency,[13],inactive
same,outcome,[14],inactive
COc1cc2c(c(OC)c1OC)-c1ccc(OC)c(=O)cc1[C@@H](NC(C)=O)CC2,Potency,[1],inactive
same,Potency,[2],inactive
same,Potency,[5],2.4 µM (active) and inactive
same,Potency,[7],48.4 µM (active) and inactive
same,Potency,[8],inactive
same,outcome,[9],inactive
same,Potency,[10],inactive
same,outcome,[11],inactive
same,Potency,[12],0.0243 µM (active)
same,outcome,[14],inactive
CC(C)CC(C)CC(O)CC(C)C (stereo not given),Potency,[1],inactive
same,Potency,[2],inactive
same,Potency,[3],inactive
same,Potency,[4],inactive
same,Potency,[5],inactive
same,Potency,[15],inactive
same,Potency,[16],inactive
same,Potency,[7],inactive
same,Potency,[8],inactive
same,outcome,[9],inactive
same,Potency,[10],inactive
same,Potency,[17],inactive
same,outcome,[11],inactive
same,Potency,[12],inactive
same,outcome,[14],inactive
COC1=CC(=O)C[C@@H](C)[C@]12Oc1c(Cl)c(OC)cc(OC)c1C2=O,Potency,[2],inactive
same,Potency,[20],inactive
same,Potency,[3],9.6 µM (active) and 13.7 µM (active)
same,Potency,[4],inactive
same,Potency,[5],inactive
same,Potency,[15],inactive
same,Potency,[16],inactive
same,Potency,[6],9.6 µM (active) and 17.2 µM (active)
same,Potency,[7],inactive
same,Potency,[8],inactive
same,outcome,[9],inactive
same,Potency,[10],inactive
same,Potency,[17],4.81 µM (active) and 7.7 µM (active) and 5.96 µM (active)
same,"activity change, positive = activation",[18]; at 42.5 µM (top of the series),-32% (inactive)
same,"activity change, positive = activation",[18]; at 92.4 µM (top of the series),-36.3% (inactive) and -39.4% (inactive)
same,outcome,[11],inactive
same,Potency,[12],inactive
same,Potency,[13],inactive
same,outcome,[14],inactive
